± gives the standard deviation.

Holding throughout (test): peptide microarray binding signal (635 nm), min-max normalized on array (fraction of array maximum); higher = stronger binding
Assay [1] has as its target T1, HaloTag-ATRX ADD domain (163-292).
T1 chain: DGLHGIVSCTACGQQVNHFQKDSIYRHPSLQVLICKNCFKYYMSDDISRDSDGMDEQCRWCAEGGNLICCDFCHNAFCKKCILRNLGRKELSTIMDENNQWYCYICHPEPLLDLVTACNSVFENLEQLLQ
In a few lines: (§1)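 Triplicate spots of histone 13-mer peptide–cellulose conjugates with a Cy3 tracer were printed on nitrocellulose and probed for 1 h at 4°C with biotin-labelled HaloTag reader fusions (10 nM to 1 μM) plus streptavidin-Alexa Fluor 647 or rabbit histone antibodies (1:10,000 to 1:2,000) plus anti-rabbit Alexa 647. An Axon GenePix 4000B read the 635 nm channel. Binding signal is the spot-triplicate mean intensity after min-max scaling within each library.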

For assay [2], the target named is HaloTag-ING2 PHD (mouse Ing2 200-280). Put shortly: as §1
The target in assay [3] is anti-H3K4me3 antibody ab8580. In a few lines: as §1
Assay [4] deals with anti-H3K9me3 antibody ab8898. Put shortly: as §1
[5] abbreviates: peptide region: H3 50-62, peptide modifications: H3K56me2, binder concentration: 1:2,000 dilution.
Where [6] appears, read: peptide region: H3 50-62, peptide modifications: H3K56me2, binder concentration: 1:10,000 dilution.
The mark [7] stands for this setting: peptide region: H3 50-62, peptide modifications: H3K56ac H3T58ph, binder concentration: 1:2,000 dilution.
The mark [8] stands for this setting: peptide region: H3 50-62, peptide modifications: H3K56ac H3T58ph, binder concentration: 1:10,000 dilution.
The mark [9] stands for this setting: peptide region: H3 50-62, peptide modifications: H3K56me3 H3S57ph, binder concentration: 1:2,000 dilution.
Setting [10] is: peptide region: H3 50-62, peptide modifications: H3K56me3 H3S57ph, binder concentration: 1:10,000 dilution.
The mark [11] stands for this setting: peptide region: H3 30-42, peptide modifications: H3K36me3 H3K37me2, binder concentration: 1:2,000 dilution.
Where [12] appears, read: peptide region: H3 30-42, peptide modifications: H3K36me3 H3K37me2, binder concentration: 1:10,000 dilution.
Where [13] appears, read: peptide region: H3 50-62, binder concentration: 1:2,000 dilution.
Setting [14] is: peptide region: H3 50-62, binder concentration: 1:10,000 dilution.

As to EIRRYQKSTELLI [H3 50-62 E I R R Y Q Kme2 S T E L L I], the “peptide microarray binding signal” value in assay [1] (peptide region: H3 50-62, peptide modifications: H3K56me2, binder concentration: 50 nM) was 0.01 ± 0.00043; in assay [1] (peptide region: H3 50-62, peptide modifications: H3K56me2, binder concentration: 500 nM) it was 0.0165 ± 0.0014; in assay [2] (peptide region: H3 50-62, peptide modifications: H3K56me2, binder concentration: 10 nM), 0.0135 ± 0.0033; in assay [2] (peptide region: H3 50-62, peptide modifications: H3K56me2, binder concentration: 100 nM), 0.00624 ± 0.00068; in assay [3] (setting [5]) it was 0.000868 ± 0.00013; in assay [3] (setting [6]), 0.00171 ± 8.6e-05. Also, the “peptide microarray binding signal” value in assay [4] (setting [5]) was 0.00953 ± 0.00056; in assay [4] (setting [6]) it was 0.00323 ± 0.0002.

As for EIRRYQKSTELLI [H3 50-62 E I R R Y Q Kac S Tph E L L I], the “peptide microarray binding signal” value amounted to 0.00141 ± 1.8e-05 in assay [1] (peptide region: H3 50-62, peptide modifications: H3K56ac H3T58ph, binder concentration: 50 nM); 0.001381 ± 1.3e-05 in assay [1] (peptide region: H3 50-62, peptide modifications: H3K56ac H3T58ph, binder concentration: 500 nM); 0.002924 ± 2.8e-05 in assay [2] (peptide region: H3 50-62, peptide modifications: H3K56ac H3T58ph, binder concentration: 10 nM); 0.00149 ± 1.5e-05 in assay [2] (peptide region: H3 50-62, peptide modifications: H3K56ac H3T58ph, binder concentration: 100 nM); 0.0004719 ± 4.7e-06 in assay [3] (setting [7]); 0.000514 ± 5.5e-06 in assay [3] (setting [8]). Besides, the “peptide microarray binding signal” value in assay [4] (setting [7]) was determined as 0.000468 ± 1.8e-05; in assay [4] (setting [8]), 0.00104 ± 5.9e-05.

Take EIRRYQKSTELLI [H3 50-62 E I R R Y Q Kme3 Sph T E L L I]: the “peptide microarray binding signal” value in assay [1] (peptide region: H3 50-62, peptide modifications: H3K56me3 H3S57ph, binder concentration: 50 nM) was 0.00122 ± 2.2e-05; in assay [1] (peptide region: H3 50-62, peptide modifications: H3K56me3 H3S57ph, binder concentration: 500 nM), 0.00224 ± 0.0003; in assay [2] (peptide region: H3 50-62, peptide modifications: H3K56me3 H3S57ph, binder concentration: 10 nM), 0.00251 ± 0.0001; in assay [2] (peptide region: H3 50-62, peptide modifications: H3K56me3 H3S57ph, binder concentration: 100 nM) it was 0.00142 ± 0.00012; in assay [3] (setting [9]) it was 0.00238 ± 0.00081; in assay [3] (setting [10]), 0.00177 ± 5e-05. Also, the “peptide microarray binding signal” value was found to be 0.0141 ± 0.011 in assay [4] (setting [9]) and 0.0094 ± 0.0038 in assay [4] (setting [10]).

Regarding PATGGVKKPHRYR [H3 30-42 P A T G G V Kme3 Kme2 P H R Y R], the “peptide microarray binding signal” value in assay [1] (peptide region: H3 30-42, peptide modifications: H3K36me3 H3K37me2, binder concentration: 50 nM) came to 0.002539 ± 1.1e-05; in assay [1] (peptide region: H3 30-42, peptide modifications: H3K36me3 H3K37me2, binder concentration: 500 nM), 0.00462 ± 0.00097; in assay [2] (peptide region: H3 30-42, peptide modifications: H3K36me3 H3K37me2, binder concentration: 10 nM), 0.00471 ± 0.0004; in assay [2] (peptide region: H3 30-42, peptide modifications: H3K36me3 H3K37me2, binder concentration: 100 nM), 0.00347 ± 0.00061; in assay [3] (setting [11]), 0.00132 ± 0.00026; in assay [3] (setting [12]) it was 0.00805 ± 0.0039. Further, the “peptide microarray binding signal” value in assay [4] (setting [11]) is 0.00571 ± 0.0035; in assay [4] (setting [12]) it was 0.00363 ± 0.00092.

Consider EIRRYQKSTELLI [H3 50-62 E I R R Y Q K S T E L L I], for which the “peptide microarray binding signal” value in assay [1] (peptide region: H3 50-62, binder concentration: 50 nM) worked out at 0.00599 ± 0.00033; in assay [1] (peptide region: H3 50-62, binder concentration: 500 nM) it was 0.0144 ± 0.00044; in assay [2] (peptide region: H3 50-62, binder concentration: 10 nM), 0.00859 ± 0.00029; in assay [2] (peptide region: H3 50-62, binder concentration: 100 nM) it was 0.00149 ± 5.6e-05; in assay [3] (setting [13]) it was 0.00017 ± 3.2e-06; in assay [3] (setting [14]) it was 0.00514 ± 0.0014. For the same molecule, the “peptide microarray binding signal” value in assay [4] (setting [13]) was determined as 0.00299 ± 0.00025; in assay [4] (setting [14]), 0.00288 ± 7.4e-05.
